Results reported in PubChem BioAssay (NCATS).
Inconclusive results are not listed. Activity calls are given as the source filed them. Calls follow the shape of the dose curve; as a rule, active = well fitted curve in the direction sought with a large enough effect; inconclusive = small, poorly fitted or top-dose-only effect, or another doubt; inactive = no such curve, though single readings can be large or run the other way.

Assay: Dual reporter qHTS for antagonist of Pregnane X Receptor (hPXR) against the NCATS DSHEA and TCM libraries: Fluorescence Readout (AID 1920061)
Conditions: PXR dual reporter cells, antagonist mode; series mostly up to 40 µM
In short: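 Antagonist mode: rifampicin 2 uM final co-added with compounds to hPXR-LucHepG2 cells for 24 h at 37C. Viability by CellTiter-Fluor, Ex/Em 405/540 nm, 1 h; reporter by ONE-Glo luminescence.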

Structure (SMILES) | outcome
O=C(/C=C/c1ccc(O)c(O)c1)O[C@@H]1CC(C(=O)O)=C[C@@H](O)[C@H]1O | inactive
CC(C)=CCCC(C)(OC1OC(COC2OC(CO)C(O)C2O)C(O)C(O)C1O)C1CCC2(C)C1C(O)CC1C3(C)CCC(OC4OC(CO)C(O)C(O)C4OC4OC(CO)C(O)C(O)C4O)C(C)(C)C3CCC12C (configuration not stated) | inactive
CC[C@H](CC[C@@H](C)[C@H]1CCC2C3CCC4C[C@@H](O)CC[C@]4(C)C3CC[C@@]21C)C(C)C (some centres not stated) | inactive
O=C(O)CC(O)(C(=O)O)C(O)C(=O)O (configuration not stated) | inactive
CCCCCC(=O)CC | inactive
C=C1CC[C@H](O)C/C1=C\C=C1/CCC[C@]2(C)[C@@H]([C@H](C)CC[C@H](C)C(C)C)CC[C@@H]12 | inactive
CC1(C)C2CCC1(C)C(O)C2 (configuration not stated) | inactive
O[C@@H]1[C@@H](O)[C@H](OC/C=C/c2ccccc2)O[C@H](CO[C@@H]2OC[C@H](O)[C@H](O)[C@H]2O)[C@H]1O | inactive
CC(=O)O[C@H]1[C@H](O[C@H]2CC[C@]34C[C@]35CC[C@]3(C)[C@@H]([C@@]6(C)CC[C@@H](C(C)(C)O)O6)[C@@H](O)C[C@@]3(C)[C@@H]5C[C@H](O[C@@H]3O[C@H](CO)[C@@H](O)[C@H](O)[C@H]3O)[C@H]4C2(C)C)OC[C@@H](O)[C@@H]1O | inactive
OCC1=C[C@@H](O)[C@@H]2C=CO[C@@H](OC3O[C@H](CO)[C@@H](O)[C@H](O)[C@H]3O)[C@H]12 (some centres not stated) | inactive
CCCCCCCCCC=O | inactive
CC(=O)OC1CC2CCC1(C)C2(C)C (configuration not stated) | inactive
